For nine compounds, z-score and composite z-score results are on record in PubChem BioAssay.

“And” between values parts separate entries of the source, which are not always exact repeats. Equal values may be shown once. The source holds several records for some structures; these can differ, active in one and inactive in another. The source made the active and inactive calls.

The nature of test [1]: optical density shifts of acrAB sulA E. coli – strain DRC41, OD650, 48 h, E. coli filamentation inducer project, primary screen (AID 1152).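 Also: E. coli MC1000 strain DRC41 lacking acrAB efflux pump and sulA.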 As to conditions: higher = more signal, called active from +8 up or from −8 down.
The nature of test [2]: probe aLefty1 binding on compound microarray – biochemical, small-molecule microarray, 635/667 nm fluorescence, primary screen (AID 1153).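 Also: score merges spot fluorescence with signal-to-noise ratio from the scanned slide images.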 As to conditions: higher = more signal.
Test [3] is described as follows: plasmodial surface anion channel blockers, osmotic lysis – cell-based, P. falciparum Indochina, OD700, 1 h, primary screen (AID 1154). As to conditions: P. falciparum Indochina infected RBC osmotic lysis, higher = more signal, called active from +8 up or from −8 down.
Test [4] in a line: plasmodial surface anion channel blockers, osmotic lysis – cell-based, P. falciparum Indochina, OD700, 2 h, primary screen (AID 1155).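 Also: lysis reports solute entry through the parasite surface anion channel PSAC.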 As to conditions: P. falciparum Indochina infected erythrocytes, higher = more signal, called active from +8 up or from −8 down.
Test [5] in a line: changes in parasitized red cell lysis, either direction – P. falciparum Indochina, OD700, 3 h, PSAC antagonist project, primary screen (AID 1156). As to conditions: P. falciparum-infected erythrocytes, osmotic lysis, higher = more signal, called active from +8 up or from −8 down.
A short description of test [6]: plasmodial surface anion channel blockers, osmotic lysis – cell-based, P. falciparum Indochina, OD700, 18 h, primary screen (AID 1157). As to conditions: P. falciparum Indochina infected erythrocytes, osmotic lysis OD700, 18 h; higher = more signal, called active from +8 up or from −8 down.
Test [7] in a line: S6 kinase pathway phospho-S6 level changes – cell-based, A549, cytoblot, luminescence, serum-stimulated, primary screen (AID 1158).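 Also: serum-stimulated A549 lung adenocarcinoma cells; signal is phosphorylated S6 detected by cytoblot immunostaining with HRP secondary.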 As to conditions: 5 h, higher = more signal.
Test [8] concerns the target NADPH oxidase 2 (Homo sapiens) (UniProt P04839). The test is described as follows: compounds shifting NOX2 Amplex Red fluorescence – cell-based, HEK293-NOX2, PMA-stimulated, NOX inhibitor project, primary screen (AID 1159). Also: test concentration not given here. As to conditions: 45 min, higher = more signal, called active from +8 up or from −8 down.
Test [9] deals with NADPH oxidase 4 (Homo sapiens) (UniProt Q9NPH5). Description: compounds shifting NOX4 Amplex Red fluorescence – cell-based, HEK293-NOX4, tetracycline-induced, NOX inhibitor project, primary screen (AID 1160). As to conditions: HEK293-NOX4, Amplex Red H2O2 fluorescence, 45 min; higher = more signal, called active from +8 up or from −8 down.
Chain of NADPH oxidase 4 (Homo sapiens) (Q9NPH5 whole entry, looked up): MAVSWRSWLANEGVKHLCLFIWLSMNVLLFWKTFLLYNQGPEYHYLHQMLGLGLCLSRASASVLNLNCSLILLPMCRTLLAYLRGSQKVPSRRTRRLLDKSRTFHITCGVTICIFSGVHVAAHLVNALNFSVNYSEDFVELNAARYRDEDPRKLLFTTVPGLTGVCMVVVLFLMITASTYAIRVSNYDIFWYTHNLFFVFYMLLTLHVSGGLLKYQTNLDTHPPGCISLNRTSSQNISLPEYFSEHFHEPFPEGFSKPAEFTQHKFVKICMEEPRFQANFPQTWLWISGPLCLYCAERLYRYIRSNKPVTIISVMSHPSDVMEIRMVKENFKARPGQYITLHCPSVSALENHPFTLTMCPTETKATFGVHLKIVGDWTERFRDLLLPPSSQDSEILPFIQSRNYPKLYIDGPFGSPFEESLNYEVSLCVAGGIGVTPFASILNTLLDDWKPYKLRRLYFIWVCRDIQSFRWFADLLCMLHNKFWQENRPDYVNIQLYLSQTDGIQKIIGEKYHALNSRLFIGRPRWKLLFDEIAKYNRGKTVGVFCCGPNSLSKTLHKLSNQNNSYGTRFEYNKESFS
Test [10] deals with NADPH oxidase 5 (Homo sapiens) (UniProt Q96PH1). The test is described as follows: compounds shifting NOX5 Amplex Red fluorescence – cell-based, HEK293-NOX5, NOX inhibitor project, primary screen (AID 1161). As to conditions: HEK293-NOX5, ionomycin, 45 min, higher = more signal.
Chain of NADPH oxidase 5 (Homo sapiens) (Q96PH1 whole entry, looked up): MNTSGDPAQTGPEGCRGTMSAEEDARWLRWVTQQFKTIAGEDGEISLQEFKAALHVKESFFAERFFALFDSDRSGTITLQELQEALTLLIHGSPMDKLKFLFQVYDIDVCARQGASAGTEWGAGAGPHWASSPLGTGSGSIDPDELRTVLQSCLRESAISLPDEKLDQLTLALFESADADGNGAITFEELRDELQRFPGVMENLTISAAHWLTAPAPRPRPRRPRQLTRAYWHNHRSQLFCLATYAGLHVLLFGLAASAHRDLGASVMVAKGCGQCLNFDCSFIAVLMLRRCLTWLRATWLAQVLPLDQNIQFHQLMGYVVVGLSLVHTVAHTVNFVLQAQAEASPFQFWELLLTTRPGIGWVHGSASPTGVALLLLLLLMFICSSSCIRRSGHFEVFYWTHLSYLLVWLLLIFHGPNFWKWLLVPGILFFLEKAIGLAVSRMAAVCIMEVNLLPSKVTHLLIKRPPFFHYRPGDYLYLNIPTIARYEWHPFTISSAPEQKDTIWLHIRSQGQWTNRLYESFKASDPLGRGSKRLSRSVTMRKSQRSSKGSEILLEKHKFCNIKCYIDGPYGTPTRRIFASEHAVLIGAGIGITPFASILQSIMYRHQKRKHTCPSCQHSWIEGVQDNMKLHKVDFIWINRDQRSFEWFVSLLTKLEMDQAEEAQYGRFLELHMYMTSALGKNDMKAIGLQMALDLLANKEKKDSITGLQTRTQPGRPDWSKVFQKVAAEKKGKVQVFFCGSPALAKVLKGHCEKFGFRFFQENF

Chain of NADPH oxidase 2 (Homo sapiens) (P04839 whole entry, looked up): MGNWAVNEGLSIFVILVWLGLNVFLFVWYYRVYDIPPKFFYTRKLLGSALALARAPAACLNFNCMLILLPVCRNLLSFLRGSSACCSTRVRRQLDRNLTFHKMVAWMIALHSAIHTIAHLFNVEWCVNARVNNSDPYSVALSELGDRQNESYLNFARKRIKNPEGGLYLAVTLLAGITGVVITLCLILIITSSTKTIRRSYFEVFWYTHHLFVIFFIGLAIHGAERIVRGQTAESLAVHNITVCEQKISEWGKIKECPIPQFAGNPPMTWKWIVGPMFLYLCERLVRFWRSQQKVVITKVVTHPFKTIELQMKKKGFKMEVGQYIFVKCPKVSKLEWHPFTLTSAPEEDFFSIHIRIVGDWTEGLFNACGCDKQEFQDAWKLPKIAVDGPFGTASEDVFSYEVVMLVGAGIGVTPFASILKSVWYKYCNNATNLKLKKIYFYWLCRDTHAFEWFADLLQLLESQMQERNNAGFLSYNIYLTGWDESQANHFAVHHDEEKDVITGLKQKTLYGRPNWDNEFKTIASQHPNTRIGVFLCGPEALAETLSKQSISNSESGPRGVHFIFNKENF

Take `C=CCN(CCCC)C(=O)C1N(c2c(Cl)cccc2CO)C(=O)C2C(C(=O)O)C3C=CC21O3` (stereo not given): the z-score in [1] is -0.074 (inactive) and 2.24 (inactive); in [3], 1.2 (inactive) and 1.94 (inactive); in [4], 1.05 (inactive) and 0.871 (inactive); in [5] it was 0.116 (inactive) and 0.127 (inactive); in test [6], 0.162 (inactive) and 0.432 (inactive); in test [7], -0.352 and 0.113. Besides, the z-score is 0.6 (inactive) and 0.353 (inactive) in test [8]; -0.381 (inactive) and -0.863 (inactive) in [9]; -0.708 and 0.0892 in [10]. Also, the composite z-score in [2] is -0.0544 and 0.452.
For the compound `COc1ccc(-c2ccc3c(n2)CCCN3CC(O)CN2CCCc3nc(-c4ccc(Br)cc4)ccc32)cc1` (stereo not given), the z-score in test [1] is -0.018 (inactive) and 0.615 (inactive); in test [3], 5.79 (inactive) and 1.91 (inactive); in [4], 1.07 (inactive) and 0.581 (inactive); in [5], 0.387 (inactive) and 0.0102 (inactive); in test [6], 0.322 (inactive) and 0.32 (inactive); in [7] it was -0.506 and -0.456. Moreover, the z-score in test [8] is 0.181 (inactive) and 2.63 (inactive); in test [9], 0.169 (inactive) and 0.657 (inactive); in test [10], -2.32 and -0.243. Further, the composite z-score in test [2] was 0.684 and 0.209.
For the compound `CCCNC(=O)OC[C@H]1O[C@H](CCON=C(C)CCN2CCc3nc(-c4ccccc4)c(-c4ccccc4)cc3C2)C=C[C@@H]1Oc1ccc(OC)cc1`, the z-score in test [1] was -1.29 (inactive); in [3] it was 1.77 (inactive); in test [4] it was 0.454 (inactive); in test [5], 0.571 (inactive); in [6], 0.441 (inactive); in test [7] it was 0.0851. For the same compound, the z-score in test [8] was -0.473 (inactive); in test [9], -2.55 (inactive); in test [10], -2.17. This compound also showed a composite z-score in test [2] of -0.0054.
As to `O=C1C[C@]2(c3ccc([N+](=O)[O-])cc3)C(=O)N(Cc3ccccc3)c3cc(CO)ccc3[C@H]2N1C1CCCCC1`, the z-score is 0.128 (inactive) and 0.873 (inactive) in [1]; 0.164 (inactive) and 11.5 (active) in [3]; -0.198 (inactive) and 1.01 (inactive) in [4]; -0.57 (inactive) and 4.35 (inactive) in test [5]; -0.434 (inactive) and -0.166 (inactive) in [6]; 0.483 and 2.97 in test [7]. For the same compound, the z-score is 0.139 (inactive) and 1.55 (inactive) in test [8]; 0.644 (inactive) and -1.56 (inactive) in test [9]; -0.416 and -0.385 in test [10]. The composite z-score in [2] was -0.221 and -0.0626.
Take `C[C@@H]1CC[C@H]2C(=O)NC[C@@H](O)CN2[C@H]1c1ccc(Br)cc1`: the z-score in [1] is -1.08 (inactive) and -0.445 (inactive); in [3], 0.211 (inactive) and -0.0955 (inactive); in [4], -0.0378 (inactive) and 0.0974 (inactive); in test [5], -0.114 (inactive) and -0.125 (inactive); in [6], -0.218 (inactive) and 0.0277 (inactive); in test [7] it was 0.53 and -0.753. Further, the z-score in test [8] was -0.807 (inactive) and 0.12 (inactive); in test [9], 0.283 (inactive) and 0.229 (inactive); in test [10], 0.646 and 0.135. For the same compound, the composite z-score in test [2] was -0.426 and -0.017.
As to `C[C@@H]1CN2[C@@H](CC[C@@H](C)[C@@H]2c2ccc(Br)cc2)C(=O)O1`, the z-score in [1] is -1.42 (inactive) and 0.0426 (inactive); in test [3], 0.169 (inactive) and -0.313 (inactive); in test [4], 0.279 (inactive) and -1.09 (inactive); in [5], -0.425 (inactive) and -0.16 (inactive); in [6], 0.125 (inactive) and -1.18 (inactive); in [7] it was -0.0649 and 1.61. Also, the z-score in test [8] was 1.55 (inactive) and -0.12 (inactive); in [9], -1 (inactive) and 0.168 (inactive); in [10], 0.0337 and 0.614. The composite z-score in test [2] was 0.0367 and -0.275.
For `C=CCN(Cc1ccccc1)C(=O)C(c1cccs1)N(C(=O)/C=C\C(=O)O)c1ccc(CCO)cc1` (stereo not given), the z-score in [1] was 0.906 (inactive) and 0.383 (inactive); in test [3], 0.149 (inactive) and -0.674 (inactive); in test [4] it was -0.36 (inactive) and 0.526 (inactive); in test [5] it was 0.0823 (inactive) and -0.0781 (inactive); in [6], 0.283 (inactive) and 0.306 (inactive); in test [7] it was 1.84 and 0.284. Besides, the z-score in test [8] was -0.228 (inactive) and -0.269 (inactive); in test [9] it was -0.353 (inactive) and -0.512 (inactive); in [10], -0.0714 and -0.0433. Besides, in test [2], the composite z-score was -0.0449 and -0.314.
Take `C=CC[C@H](O)c1ccc(OCCO)cc1`: the z-score in [1] is -0.349 (inactive) and -0.895 (inactive); in test [3], 0.965 (inactive) and 1.27 (inactive); in test [4], 0.396 (inactive) and -0.262 (inactive); in [5] it was -0.0706 (inactive) and -0.94 (inactive); in test [6] it was 0.475 (inactive) and 0.084 (inactive); in [7] it was 0.263 and 0.368. Further, the z-score in [8] is -0.317 (inactive) and -0.425 (inactive); in test [9] it was -0.103 (inactive) and 0.574 (inactive); in test [10], 0.811 and 0.51. Also, in test [2], the composite z-score was -0.017 and -0.491.
`C=C[C@@H](C)[C@H](O)c1ccc(O)c2ccccc12`: the z-score in [1] is 0.687 (inactive) and 0.0364 (inactive); in [3] it was 1.57 (inactive) and 1.31 (inactive); in [4] it was 0.651 (inactive) and 0.739 (inactive); in test [5], -0.198 (inactive) and -0.13 (inactive); in test [6], 0.795 (inactive) and 0.599 (inactive); in [7], 0.166 and 0.217. Besides, the z-score is -4.9 (inactive) and -4.75 (inactive) in test [8]; -0.696 (inactive) and -0.723 (inactive) in test [9]; 1.07 and 1.48 in test [10]. In addition, in [2], the composite z-score was -0.313 and -0.104.
